Each structure is given as a SMILES string. Unmarked numbers belong to inactive results. For some of these results: Results with a measured potency or affinity are listed apart. The source made the active and inactive calls. Unless noted, no rule for the calls is given here.

The nature of assay [1]: antimalarial activity against Dd2 strain (AID 2302;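 active = growth inhibition above 50% at the single 2 µM test dose, taken to imply half-maximal potency below 2 µM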;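 also: 0% = DMSO untreated growth and 100% = chloroquine plus artemisinin killed control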). Particulars: P. falciparum Dd2 in RBCs, LDH growth readout, 72 h; at 2 µM; stronger effect = higher value.
Assay [2] can be described thus: HepG2 cytotoxicity, primary screen, cytotoxicity control for P. falciparum antimalarial project, cell-based, ATP luminescence (AID 2303;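 active = inhibition above 50%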;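 also: 0% = DMSO wells and 100% = digitonin-killed cells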). Particulars: HepG2 viability, 24-48 h, at 10 µM, stronger effect = higher value.
In assay [3] the target is L-lactate dehydrogenase (Plasmodium falciparum (isolate CDC / Honduras)) (UniProt Q27743). Put plainly: PfLDH activity inhibition – cell lysate, 3D7 strain, counter-screen for P. falciparum growth inhibition project (AID 2304).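 Also: 0% = vehicle and 100% = reference inhibitor.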 As to conditions: P. falciparum 3D7 crude extract, LDH APAD/NBT absorbance; at 2 µM; stronger effect = higher value.
A short description of assay [4]: inhibition of 3D7 malaria parasite growth – strain 3D7 (AID 2306).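 Also: 0% = DMSO wells and 100% = chloroquine plus artemisinin control wells.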 Particulars: P. falciparum 3D7 erythrocytic growth, LDH absorbance, 72 h; at 2 µM; stronger effect = higher value.
Assay [5] deals with Calcium-dependent protein kinase 1 (Plasmodium falciparum (isolate 3D7)) (UniProt P62344). Put plainly: PfCDPK1 kinase inhibitors, biochemical, TCAMS library (AID 1159585; cut-off not given, nearly all actives have IC50 up to about 0.98 µM;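 also: inhibitors leave more ATP so luminescence rises with inhibition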). As to conditions: recombinant PfCDPK1, Kinase-Glo ATP depletion luminescence.
The target in assay [6] is Plasmodium falciparum protein kinase 6 (PK6, PF3D7_1337100) (UniProt Q8IDW1). Nature of the assay: PfPK6 kinase inhibitors, biochemical, TCAMS library (AID 1159586). As to conditions: recombinant PfPK6, Kinase-Glo ATP depletion luminescence.
The target in assay [7] is Protein kinase 7 (PK7), Plasmodium falciparum 3D7 (PF3D7_0213400) (UniProt Q7YTF7). Put plainly: inhibition of Plasmodium PK7 catalytic activity – biochemical, TCAMS antimalarial set, Kinase-Glo luminescence (AID 1159587). As to conditions: recombinant PfPK7, Kinase-Glo ATP depletion luminescence.
Assay [8] deals with Calcium-dependent protein kinase 4 (Plasmodium falciparum (isolate 3D7)) (UniProt Q8IBS5). Nature of the assay: PfCDPK4 kinase inhibitors, biochemical, TCAMS library (AID 1159588; cut-off not given, nearly all actives have IC50 up to about 0.91 µM). As to conditions: recombinant PfCDPK4, Kinase-Glo ATP depletion luminescence.
Chain of Calcium-dependent protein kinase 4 (Plasmodium falciparum (isolate 3D7)) (Q8IBS5 whole entry, looked up): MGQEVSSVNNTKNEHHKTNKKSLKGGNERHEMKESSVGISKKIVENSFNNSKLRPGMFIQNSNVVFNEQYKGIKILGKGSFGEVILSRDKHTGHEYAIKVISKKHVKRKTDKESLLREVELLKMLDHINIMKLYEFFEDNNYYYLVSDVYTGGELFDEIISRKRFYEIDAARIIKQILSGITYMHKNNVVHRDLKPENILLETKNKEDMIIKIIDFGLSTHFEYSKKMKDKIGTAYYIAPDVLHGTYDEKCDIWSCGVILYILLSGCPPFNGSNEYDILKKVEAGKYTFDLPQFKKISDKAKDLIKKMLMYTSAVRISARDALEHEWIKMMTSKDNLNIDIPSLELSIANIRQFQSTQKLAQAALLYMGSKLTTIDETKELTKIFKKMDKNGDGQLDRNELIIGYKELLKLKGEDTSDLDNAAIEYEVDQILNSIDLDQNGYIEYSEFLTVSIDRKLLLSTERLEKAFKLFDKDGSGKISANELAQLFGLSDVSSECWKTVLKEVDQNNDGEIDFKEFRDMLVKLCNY

Chain of L-lactate dehydrogenase (Plasmodium falciparum (isolate CDC / Honduras)) (Q27743 whole entry, looked up): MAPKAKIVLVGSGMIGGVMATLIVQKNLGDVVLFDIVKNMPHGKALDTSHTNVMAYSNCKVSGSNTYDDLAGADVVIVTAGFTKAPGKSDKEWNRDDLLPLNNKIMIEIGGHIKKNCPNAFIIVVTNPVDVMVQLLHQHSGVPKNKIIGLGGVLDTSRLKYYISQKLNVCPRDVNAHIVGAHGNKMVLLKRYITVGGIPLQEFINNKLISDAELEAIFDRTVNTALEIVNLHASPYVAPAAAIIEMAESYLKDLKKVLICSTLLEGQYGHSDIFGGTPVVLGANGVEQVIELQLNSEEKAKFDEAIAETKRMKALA
Chain of Plasmodium falciparum protein kinase 6 (PK6, PF3D7_1337100) (Q8IDW1 1-305): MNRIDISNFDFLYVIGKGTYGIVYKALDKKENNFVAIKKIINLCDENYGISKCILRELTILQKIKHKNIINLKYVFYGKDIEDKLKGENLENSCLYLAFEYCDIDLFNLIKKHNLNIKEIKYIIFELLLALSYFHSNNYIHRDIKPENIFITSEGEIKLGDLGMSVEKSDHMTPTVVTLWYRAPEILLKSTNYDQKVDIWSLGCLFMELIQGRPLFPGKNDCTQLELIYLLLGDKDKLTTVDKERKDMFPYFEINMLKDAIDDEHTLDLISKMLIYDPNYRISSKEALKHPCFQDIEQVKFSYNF
Chain of Protein kinase 7 (PK7), Plasmodium falciparum 3D7 (PF3D7_0213400) (Q7YTF7 1-343): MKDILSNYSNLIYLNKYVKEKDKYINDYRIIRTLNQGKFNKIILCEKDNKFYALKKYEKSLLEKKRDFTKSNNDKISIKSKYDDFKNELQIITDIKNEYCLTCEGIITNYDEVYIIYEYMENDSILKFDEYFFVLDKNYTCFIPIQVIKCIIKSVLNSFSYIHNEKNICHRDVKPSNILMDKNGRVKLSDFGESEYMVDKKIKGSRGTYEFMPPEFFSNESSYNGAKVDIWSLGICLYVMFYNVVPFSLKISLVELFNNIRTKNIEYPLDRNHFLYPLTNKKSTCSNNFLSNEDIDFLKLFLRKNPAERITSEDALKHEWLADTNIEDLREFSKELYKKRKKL
Chain of Calcium-dependent protein kinase 1 (Plasmodium falciparum (isolate 3D7)) (P62344 whole entry, looked up): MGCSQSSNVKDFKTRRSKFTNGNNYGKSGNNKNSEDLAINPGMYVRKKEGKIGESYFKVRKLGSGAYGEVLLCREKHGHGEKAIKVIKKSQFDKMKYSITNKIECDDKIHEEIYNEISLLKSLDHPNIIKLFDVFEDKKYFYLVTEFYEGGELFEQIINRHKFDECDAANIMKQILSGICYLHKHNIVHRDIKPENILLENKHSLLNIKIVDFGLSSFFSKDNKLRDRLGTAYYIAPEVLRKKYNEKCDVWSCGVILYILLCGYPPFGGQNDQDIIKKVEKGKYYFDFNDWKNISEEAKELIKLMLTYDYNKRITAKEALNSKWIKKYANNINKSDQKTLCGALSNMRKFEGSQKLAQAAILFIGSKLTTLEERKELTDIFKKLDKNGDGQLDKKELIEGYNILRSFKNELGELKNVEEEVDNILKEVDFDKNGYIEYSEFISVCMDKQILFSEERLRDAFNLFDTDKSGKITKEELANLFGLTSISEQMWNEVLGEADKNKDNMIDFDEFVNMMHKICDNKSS

`CCn1cc2c3c(cc(C(=O)N[C@@H](Cc4ccccc4)[C@H](O)CNCc4cccc(OC)c4)cc31)N(C)S(=O)(=O)CC2`: the growth inhibition in assay [1] was 97% (active); in assay [4], 99% (active). Also, the inhibition in assay [2] is -12%; in assay [3], 0%. Also, the result in assay [5], in assay [6], in assay [7] and in assay [8] was inactive.
As for `CN(C)c1ccc(CN2CCC(NC(=O)c3ccc(-c4cccc(C(F)(F)F)c4)s3)CC2)cc1`, the growth inhibition in assay [1] is 40%; in assay [4], 97% (active). For the same compound, the inhibition was 90% (active) in assay [2] and -4% in assay [3]. The result in assay [5], in assay [6], in assay [7] and in assay [8] was inactive.
In the case of `O=[N+]([O-])c1cccc(CNCC2CCC(CNCc3cccc([N+](=O)[O-])c3)CC2)c1` (stereo not given), the growth inhibition in assay [1] was 76% (active); in assay [4] it was 100% (active). The results for the inhibition in assay [2] and in assay [3] were 39% and -1%, respectively. For the same compound, the result in assay [5], in assay [6], in assay [7] and in assay [8] was inactive.
On to `O=C(Nc1cccc(CN2CCCN(Cc3ccc(O)cc3)CC2)c1)c1cc2ccccc2o1`, for which the growth inhibition was 62% (active) in assay [1] and 95% (active) in assay [4]. In addition, the inhibition is 10% in assay [2] and 0% in assay [3]. The outcome in assay [5], in assay [6], in assay [7] and in assay [8] was inactive.
In the case of `COc1cccc2cc(C(=O)N[C@@H](CC(C)C)C(=O)N[C@H](/C=N/NC(=O)c3ccccc3)Cc3cnc[nH]3)oc12`, the figures for the growth inhibition in assay [1] and in assay [4] were 90% (active) and 99% (active), respectively. In addition, the inhibition in assay [2] was 3%; in assay [3] it was -6%. For the same compound, the result in assay [5], in assay [6], in assay [7] and in assay [8] was inactive.
`O=C(Nc1cccc(-c2cccc(-c3nc4ccc(C(F)(F)F)cc4[nH]3)c2)c1)c1csnn1`: the growth inhibition in assay [1] is 37%; in assay [4], 99% (active). The inhibition was 45% in assay [2] and 3% in assay [3]. Moreover, the outcome in assay [5], in assay [6], in assay [7] and in assay [8] was inactive.
As for `CN(C)CC1c2[nH]c3ccccc3c2CCN1C(=O)Nc1ccc(Cl)c(Cl)c1` (stereo not given), the values for the growth inhibition in assay [1] and in assay [4] were 32% and 90% (active), respectively. For the same compound, the inhibition is 99% (active) in assay [2] and -6% in assay [3]. Also, the result in assay [5], in assay [6], in assay [7] and in assay [8] was inactive.
For `COc1cc(Cl)c(C)cc1N(Cc1ccccc1-c1ccccc1)S(=O)(=O)c1ccc(C(F)(F)F)cc1`, the growth inhibition in assay [1] was 62% (active); in assay [4], 90% (active). Moreover, the inhibition in assay [2] is 23%; in assay [3], -2%. The outcome in assay [5], in assay [6], in assay [7] and in assay [8] was inactive.
Regarding `Cc1cc(N2CCOCC2)nc2ccc(NC(=O)c3ccc(Cl)c([N+](=O)[O-])c3)cc12`, the growth inhibition in assay [1] was 15%; in assay [4], 98% (active). The results for the inhibition in assay [2] and in assay [3] were 12% and 3%, respectively. The result in assay [5], in assay [6], in assay [7] and in assay [8] was inactive.
On to `Cc1cc(N[C@@H](CC(C)C)C(=O)NC2CCCC2)nc(NCC2CCCCC2)n1`, for which the growth inhibition in assay [1] was 88% (active); in assay [4], 101% (active). In addition, the inhibition in assay [2] was 8%; in assay [3] it was 0%. Also, the outcome in assay [5], in assay [6], in assay [7] and in assay [8] was inactive.
Regarding `CC(=O)Nc1ccc(OCCN(CC(C)C)c2ccc(C(F)(F)F)c(C#N)c2)c(Cl)c1`, the growth inhibition in assay [1] is 95% (active); in assay [4] it was 96% (active). The values for the inhibition in assay [2] and in assay [3] were 13% and 2%, respectively. The outcome in assay [5], in assay [6], in assay [7] and in assay [8] was inactive.
With `Cc1cc(C)c(NC(=O)NC2CCN(CCCCCNC(=O)/C=C/c3ccc(Cl)c(Cl)c3)CC2)c(C)c1`, the growth inhibition in assay [1] is 17%; in assay [4], 103% (active). The inhibition was 30% in assay [2] and 2% in assay [3]. In addition, the outcome in assay [5], in assay [6], in assay [7] and in assay [8] was inactive.
On to `CCc1nonc1NC(=O)c1oc2c(C)c(C)ccc2c1C`, for which the growth inhibition in assay [1] is 64% (active); in assay [4], 89% (active). The inhibition in assay [2] is 1%; in assay [3] it was -3%. For the same compound, the outcome in assay [5], in assay [6], in assay [7] and in assay [8] was inactive.
Turning to `COc1cc(O)c2c(=O)c(OC)c(-c3cccc(Cl)c3OC3O[C@H](CO)[C@@H](O)[C@H](O)[C@H]3O)oc2c1OC` (stereo not given in full), the growth inhibition in assay [1] was 6%; in assay [4], 101% (active). Further, the results for the inhibition in assay [2] and in assay [3] were 16% and -2%, respectively. Further, the result in assay [5], in assay [6], in assay [7] and in assay [8] was inactive.
Regarding `CCCC(N)C(=O)NC1CCN(c2c(F)c(N)c3c(=O)c(C(=O)O)cn4c3c2Oc2ccccc2-4)C1` (stereo not given), the growth inhibition in assay [1] and in assay [4] was 98% (active) throughout. In addition, the inhibition was 66% (active) in assay [2] and -5% in assay [3]. For the same compound, the result in assay [5], in assay [6], in assay [7] and in assay [8] was inactive.
On to `O=C(Nc1ccc2ccccc2n1)c1ccccc1-c1ccccc1`, for which the results for the growth inhibition in assay [1] and in assay [4] were 83% (active) and 90% (active), respectively. Further, the inhibition in assay [2] was 14%; in assay [3] it was 0%. In addition, the result in assay [5], in assay [6], in assay [7] and in assay [8] was inactive.
`CCSc1ccccc1COc1c(C)nc(N)nc1N`: the growth inhibition in assay [1] is 4%; in assay [4], 93% (active). Moreover, the figures for the inhibition in assay [2] and in assay [3] were 54% (active) and 3%, respectively. The outcome in assay [5], in assay [6], in assay [7] and in assay [8] was inactive.
Turning to `Fc1cccc(COc2ccc(Nc3ncnc4ccc(C#C[C@H]5CCCN5)cc34)cc2Cl)c1`, the growth inhibition in assay [1] was 26%; in assay [4], 91% (active). Besides, the inhibition is 7% in assay [2] and -2% in assay [3]. The result in assay [5], in assay [6], in assay [7] and in assay [8] was inactive.
For the compound `CCC(C)(C)c1ccc(OCCCC(=O)Nc2ccc(Cl)c([N+](=O)[O-])c2)c(C(C)(C)CC)c1`, the results for the growth inhibition in assay [1] and in assay [4] were 88% (active) and 92% (active), respectively. For the same compound, the inhibition is -1% in assay [2] and -8% in assay [3]. For the same compound, the outcome in assay [5], in assay [6], in assay [7] and in assay [8] was inactive.
Regarding `O=C(C=Cc1ccc(Cl)c(Cl)c1)NCCCCCN1CCC(CCCNC(=O)c2sc3ccccc3c2Cl)CC1`, the growth inhibition is 40% in assay [1] and 93% (active) in assay [4]. The inhibition was 99% (active) in assay [2] and -5% in assay [3]. The outcome in assay [5], in assay [6], in assay [7] and in assay [8] was inactive.

Source of the values: PubChem BioAssay.
